According to PubChem BioAssay (EPA / NIEHS):
Results filed as inconclusive are left out. Active and inactive are the calls of the source. Rule for the calls: active = hit-call score of the fitted dose curve at least 0.9, where 1 is the maximum; inconclusive = response in the unintended direction; inactive = score below 0.9.

Each compound was assayed against Estrogen receptor (Homo sapiens) (UniProt P03372) (assay: OT_ER_ERaERa_0480: Odyssey Thera (OT) 8-hour HEK293T Protein-Complementation Assay for Estrogen Receptor-alpha/-alpha Homodimer (AID 2283351);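 note: rise in fluorescence from reassembled reporter fragments on ERα LBD homodimer in nucleus or whole cell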).
Summary of the method: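 Binding reporter in which dimerisation of ERα LBD (aa 310-547) fusions reconstitutes a fluorescent reporter in HEK293T cells. Compounds incubated 8 h; mean fluorescence intensity increase versus DMSO scored.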

Estrogen receptor (Homo sapiens), sequence (P03372 whole entry, looked up, the tested form may be a part): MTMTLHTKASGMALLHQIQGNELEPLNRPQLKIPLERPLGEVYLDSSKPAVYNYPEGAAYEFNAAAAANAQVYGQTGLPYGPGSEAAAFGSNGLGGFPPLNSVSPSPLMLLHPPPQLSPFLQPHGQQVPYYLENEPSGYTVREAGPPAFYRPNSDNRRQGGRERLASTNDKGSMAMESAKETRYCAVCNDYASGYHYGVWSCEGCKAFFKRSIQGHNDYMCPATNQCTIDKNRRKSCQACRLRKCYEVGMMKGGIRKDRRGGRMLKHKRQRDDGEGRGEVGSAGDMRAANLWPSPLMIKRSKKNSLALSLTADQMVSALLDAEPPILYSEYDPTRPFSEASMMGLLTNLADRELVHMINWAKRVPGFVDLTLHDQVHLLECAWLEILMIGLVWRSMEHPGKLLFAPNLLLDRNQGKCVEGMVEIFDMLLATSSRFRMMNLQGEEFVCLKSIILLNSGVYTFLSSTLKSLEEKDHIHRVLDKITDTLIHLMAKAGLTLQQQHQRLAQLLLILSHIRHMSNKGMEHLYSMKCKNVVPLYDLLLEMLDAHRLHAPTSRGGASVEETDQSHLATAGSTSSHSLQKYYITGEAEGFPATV

Row | Compound | outcome | AC50
1 | Cc1ccc(S(=O)(=O)NCl)cc1 | inactive | 
2 | C#C[C@]1(O)CC[C@H]2[C@@H]3CCc4cc(OC)ccc4[C@H]3CC[C@@]21C |  | 9.95 µM (active)
3 | CCCCOc1ccc(N)cc1 | inactive | 
4 | CC(CCl)OP(=O)(OC(C)CCl)OC(C)CCl (stereo not drawn) | inactive | 
5 | CCCCC(CC)COP(=O)(O)OCC(CC)CCCC (stereo not drawn) | inactive | 
6 | COC(=O)C1CCC(C(=O)OC)CC1 (stereo not drawn) | inactive | 
7 | CCCCCCOC(=O)c1ccccc1 | inactive | 
8 | C(=C(c1ccccc1)c1ccccc1)c1ccccc1 |  | 5.6 µM (active)
9 | CCN(Cc1cccc(S(=O)(=O)O)c1)c1ccc(C(=C2C=CC(=[N+](CC)Cc3cccc(S(=O)(=O)O)c3)C=C2)c2ccc(O)cc2S(=O)(=O)[O-])cc1 | inactive | 
10 | C1COCCN1 | inactive | 
11 | Cc1cc(C)cc(O)c1 | inactive | 
12 | CCCCCCC(C)OC(=O)CCCCC(=O)OC(C)CCCCCC (stereo not drawn) | inactive | 
13 | O=C(OCCOCCOCCOC(=O)c1ccccc1)c1ccccc1 | inactive | 
14 | O=S(=O)(O)c1ccc2ccccc2c1 | inactive | 
15 | CCCCCCOC(=O)c1ccccc1O | inactive | 
16 | [Co] | inactive | 
17 | c1ccc(B(c2ccccc2)c2ccccc2)cc1 |  | 55.7 µM (active)
18 | CNC(=S)NC | inactive | 
19 | OC[C@@H](O)[C@@H](O)[C@H](O)[C@@H](O)CO | inactive | 
20 | CC/C=C\CCOC(C)=O | inactive | 
21 | CN(C)Cc1ccccc1O | inactive | 
22 | CC(Cc1ccc(O)c(O)c1)C(C)Cc1ccc(O)c(O)c1 (stereo not drawn) |  | 11.9 µM (active)
23 | CC(C)OC(=O)c1ccccc1C(=O)OC(C)C |  | 62.8 µM (active)

What follows are compounds tested against Estrogen receptor (Homo sapiens) + Estrogen receptor beta (Homo sapiens) (UniProt P03372+Q92731) (assay: OT_ER_ERaERb_0480: Odyssey Thera (OT) 8-hour HEK293T Protein-Complementation Assay for Estrogen Receptor-alpha/-beta Heterodimer (AID 2283352)).
Summary of the method: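 Increase in mean fluorescence intensity, measured by laser scanning plate cytometry, reported ER-alpha/ER-beta LBD complementation in HEK293T cells after 8 h chemical exposure. DMSO served as baseline; basal signal is low, punctate and cytoplasmic.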

Estrogen receptor (Homo sapiens) + Estrogen receptor beta (Homo sapiens), sequence (P03372 whole entry, looked up, the tested form may be a part): as above
Estrogen receptor (Homo sapiens) + Estrogen receptor beta (Homo sapiens), sequence (Q92731 whole entry, looked up, the tested form may be a part): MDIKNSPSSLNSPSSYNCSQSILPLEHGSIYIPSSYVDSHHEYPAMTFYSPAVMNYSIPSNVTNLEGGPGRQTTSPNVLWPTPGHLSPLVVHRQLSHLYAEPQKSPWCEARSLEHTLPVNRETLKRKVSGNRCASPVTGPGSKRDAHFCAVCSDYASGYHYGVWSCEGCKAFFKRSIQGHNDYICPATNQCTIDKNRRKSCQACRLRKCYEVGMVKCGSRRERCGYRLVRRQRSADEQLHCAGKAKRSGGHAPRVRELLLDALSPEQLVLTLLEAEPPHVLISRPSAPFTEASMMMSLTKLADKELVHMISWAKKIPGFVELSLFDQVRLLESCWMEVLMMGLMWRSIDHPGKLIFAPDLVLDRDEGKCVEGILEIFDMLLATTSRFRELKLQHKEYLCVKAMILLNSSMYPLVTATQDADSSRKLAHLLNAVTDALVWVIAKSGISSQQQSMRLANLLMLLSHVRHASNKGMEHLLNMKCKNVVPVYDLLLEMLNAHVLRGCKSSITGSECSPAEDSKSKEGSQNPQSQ

Row | Compound | outcome | AC50
24 | CCCCOc1ccc(N)cc1 | inactive | 
25 | CC(CCl)OP(=O)(OC(C)CCl)OC(C)CCl (stereo not drawn) | inactive | 
26 | COC(=O)C1CCC(C(=O)OC)CC1 (stereo not drawn) | inactive | 
27 | CCCCCCOC(=O)c1ccccc1 | inactive | 
28 | C(=C(c1ccccc1)c1ccccc1)c1ccccc1 |  | 9.47 µM (active)
29 | CCN(Cc1cccc(S(=O)(=O)O)c1)c1ccc(C(=C2C=CC(=[N+](CC)Cc3cccc(S(=O)(=O)O)c3)C=C2)c2ccc(O)cc2S(=O)(=O)[O-])cc1 | inactive | 
30 | C1COCCN1 | inactive | 
31 | Cc1cc(C)cc(O)c1 | inactive | 
32 | CCCCCCC(C)OC(=O)CCCCC(=O)OC(C)CCCCCC (stereo not drawn) | inactive | 
33 | O=C(OCCOCCOCCOC(=O)c1ccccc1)c1ccccc1 | inactive | 
34 | CCCCCCOC(=O)c1ccccc1O |  | 60.2 µM (active)
35 | [Co] | inactive | 
36 | CC/C=C\CCOC(C)=O | inactive | 
37 | CN(C)Cc1ccccc1O | inactive | 
38 | CC(Cc1ccc(O)c(O)c1)C(C)Cc1ccc(O)c(O)c1 (stereo not drawn) |  | 2.42 µM (active)

Each compound was assayed against Androgen Receptor/SRC-1 Co-activator, AR (gene 367) (UniProt P10275) (assay: OT_AR_ARSRC1_0960: Odyssey Thera (OT) 16-hour HEK293T Protein-Complementation Assay for Androgen Receptor/SRC-1 Co-activator (AID 2283353);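 note: actives raise the signal above DMSO so potency reflects increased AR and SRC-1 complex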).
Description: OT_AR_ARSRC1_0960 is a cell-based, single-readout assay that uses HEK293T, a human kidney cell line, with measurements taken at 16 hours after chemical dosing in a 384-well plate.OT_AR_ARSRC1_0960 is one of one assay component(s) measured or calculated from the OT_AR_ARSRC1_0960 assay. It is designed to make measurements of protein fragment complementation, a form of binding reporter, as detected with fluorescence intensity signals by Protein-fragment Complementation technology.Data from the assay component OT_AR_ARSRC1_0960 was analyzed into 1 assay endpoint. This assay endpoint, OT_AR_ARSRC1_0960, was analyzed in the positive analysis fitting direction relative to DMSO as the negative control and baseline of activity. Using a type of binding reporter, measures of receptor for gain-of-signal activity can be used to understand the binding at the pathway-level as they relate to the gene AR. Furthermore, this assay endpoint can be referred to as a primary readout, because the performed assay has only produced 1 assay endpoint. To generalize the intended target to other relatable targets, this assay endpoint is annotated to the nuclear receptor intended target family, where the subfamily is steroidal.
Protein-fragment complementation assay, or PCA, is a method for the identification and quantification of protein-protein interactions. In the PCA, the proteins of interest ("bait" and "prey") are each covalently linked to fragments of a third protein (e.g. DHFR, which acts as a "reporter"). Interaction between the bait and the prey proteins brings the fragments of the reporter protein in close proximity to allow them to form a functional reporter protein whose activity can be measured. The OT AR / SRC-1 assay assessed androgen receptor chemical interactions using a rapidly maturing, intensely fluorescent mutant of YFP known as Venus, rationally dissected into two separate fragments. […] Fusion constructs were transfected into HEK293T cells with a (Gly4Ser)2 linker between the AR/SRC-1 and YFP fragment genes to facilitate complementation when interacting proteins bring fragments into close proximity. The construct is stably expressed in HEK293T cells. […] Images were acquired on an Evotec Opera at 2 wavelengths (488 and 635nm), and the ratio of fluorescence in the nucleus relative to fluorescence in the cytoplasm (N/C Ratio) in the 488nm channel was calculated for a minimum of 400 cells per image. Both agonists and antagonists of the AR receptor induce nuclear translocation to varying degrees. […] The OT AR/SRC-1 assay was also run for 16 hours (see description for OT_AR_ARSRC1_0960).

Androgen Receptor/SRC-1 Co-activator, AR (gene 367), sequence (P10275 whole entry, looked up, the tested form may be a part): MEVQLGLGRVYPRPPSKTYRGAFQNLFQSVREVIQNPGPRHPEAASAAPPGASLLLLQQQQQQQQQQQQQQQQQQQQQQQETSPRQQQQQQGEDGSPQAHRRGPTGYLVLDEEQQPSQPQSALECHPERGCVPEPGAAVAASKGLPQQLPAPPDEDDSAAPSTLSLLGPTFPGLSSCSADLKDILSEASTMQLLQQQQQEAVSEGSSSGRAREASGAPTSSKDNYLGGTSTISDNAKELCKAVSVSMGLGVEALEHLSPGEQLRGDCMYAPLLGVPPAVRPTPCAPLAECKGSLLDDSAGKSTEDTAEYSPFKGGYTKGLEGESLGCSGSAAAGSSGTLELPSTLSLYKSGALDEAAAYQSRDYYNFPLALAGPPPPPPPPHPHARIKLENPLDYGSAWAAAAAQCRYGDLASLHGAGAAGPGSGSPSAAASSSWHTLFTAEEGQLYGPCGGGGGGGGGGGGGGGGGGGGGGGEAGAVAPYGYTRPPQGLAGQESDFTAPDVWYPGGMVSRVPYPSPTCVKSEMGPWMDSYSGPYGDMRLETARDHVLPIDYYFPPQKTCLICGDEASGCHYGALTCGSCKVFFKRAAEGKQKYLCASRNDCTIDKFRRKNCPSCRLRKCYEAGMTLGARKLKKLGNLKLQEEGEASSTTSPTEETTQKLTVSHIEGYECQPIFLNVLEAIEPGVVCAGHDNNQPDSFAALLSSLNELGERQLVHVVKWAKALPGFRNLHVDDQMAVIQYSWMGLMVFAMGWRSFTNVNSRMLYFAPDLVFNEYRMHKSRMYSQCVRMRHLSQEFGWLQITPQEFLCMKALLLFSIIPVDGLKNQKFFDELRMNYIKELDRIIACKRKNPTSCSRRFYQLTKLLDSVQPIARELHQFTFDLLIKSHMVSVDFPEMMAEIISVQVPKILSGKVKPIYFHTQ

Row | Compound | outcome
39 | CCCCCCC(C)OC(=O)CCCCC(=O)OC(C)CCCCCC (stereo not drawn) | inactive
40 | CCCCCCOC(=O)c1ccccc1O | inactive
41 | [Co] | inactive
42 | CNC(=S)NC | inactive
43 | CN(C)Cc1ccccc1O | inactive

These compounds were tested against Androgen Receptor/SRC-1 Co-activator, AR (gene 367) (UniProt P10275) (assay: OT_AR_ARSRC1_0480: Odyssey Thera (OT) 8-hour HEK293T Protein-Complementation Assay for Androgen Receptor/SRC-1 Co-activator (AID 2283354);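 note: hits raise the complementation signal above DMSO so AC50 marks enhancers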).
Summary of the method: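 Measures AR/SRC-1 binding by Venus YFP fragment complementation in HEK293T stable lines at 8 h post-dose. Imaging quantifies the 488nm nucleus/cytoplasm ratio in ≥400 cells; DMSO defines baseline.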

Row | Compound | outcome
44 | CCCCCCC(C)OC(=O)CCCCC(=O)OC(C)CCCCCC (stereo not drawn) | inactive
45 | CCCCCCOC(=O)c1ccccc1O | inactive
46 | [Co] | inactive
47 | CNC(=S)NC | inactive
48 | CN(C)Cc1ccccc1O | inactive
